Consider 40 compounds from PubChem BioAssay (Tox21).

Structures are written as SMILES. Inconclusive results are not listed. Calls of active or inactive are those of the source. Calls follow the shape of the dose curve; as a rule, active = well fitted cell-killing curve with a large enough effect in the repeat runs; inconclusive = weak or mixed curves, or effect the other way; inactive = flat fitted curve, though single readings scatter.
% is scaled to controls: 0 for no effect and ±100 for the full control effect; potency is read from the fitted curve at half-maximal effect.

The test is described as follows: Caspase-3/7 induction in HepG2 cells by small molecules, qHTS cell viability counter screen (AID 1346981). Also: nearly all actives have a fitted effect of over 30% in size. As to conditions: CellTiter-Fluor fluorescence, 17 h; series mostly up to 92.4 µM; activity change, negative = cytotoxicity: at the top concentration. The source says: U.S. Tox21 Program National Center for Advancing Translational Sciences [NCATS] NIH Chemical Genomics Center [NCGC] U.S. Environmental Protection Agency [EPA] National Institutes of Environmental Health Sciences [NIEHS] National Toxicology Program [NTP] U.S. Food and Drug Administration [FDA] Tox21 Assay Overview: Apoptosis is a process of programmed cell death and plays a central role in the development of multicellular organisms. It is a highly regulated process and induces cell death by activating caspases, which are the members of cysteine aspartic acid-specific protease (caspase) family. Caspases involved in apoptosis are classified by their mechanism of action as initiator caspases (caspase-2, -8, -9 and -10) and executioner caspases (caspase-3, -6, and -7). Inhibition of apoptosis results in number of cancers, autoimmune diseases, inflammatory diseases and viral infection. To identify small molecule compounds that induce apoptosis, a homogeneous, luminescent Caspase-Glo 3/7 assay was used. Wild type HepG2 cells were used to screen Tox21 libraries for identifying caspase-3/7 activity inducers. Also cytotoxicity of the compounds was tested in parallel by measuring the cell viability using CellTiter-Fluor assay system in the same wells.
Tox21 Assay Protocol Summary: HepG2 cells were dispensed at 2,000 per well in 5uL of culture medium into white solid bottom 1536-well plates (Corning Life Sciences, Corning, NY) using a Multidrop Combi (Thermo Scientific, Waltham, MA) dispenser. The assay plates were incubated at 37 C and 5% CO2 for 5hr, and then 23nL of compounds dissolved in DMSO and positive control were transferred using a Pintool station ([…], San Diego, CA). The assay plates were incubated at 37C and 5% CO2 for 17hr. For cytotoxicity read, after 16hr incubation at 37C, 1uL CellTiter-Fluor reagent (Promega Corporation, Madison, WI) was added to each well of the assay plates using Flying Reagent Dispenser (FRD, Aurora Discovery, San Diego, CA). After 1hr incubation at 37C and 5% CO2, the fluorescence signal was quantified using a ViewLux plate reader (PerkinElmer, Shelton, CT).
As to `CC(C)C(=O)c1ccccc1`, the “activity change, negative = cytotoxicity” value was -0.357% (inactive).
With `CCC1COC(=O)O1` (stereo not given), the “activity change, negative = cytotoxicity” value is -0.908% (inactive).
On to `COc1cc([N+](=O)[O-])ccc1N`, for which the Potency was 54.5 µM (active).
`Cc1cc(C)cc([N+](=O)[O-])c1`: the “activity change, negative = cytotoxicity” value is 1.44% (inactive).
For the compound `CO[Si](CCCS)(OC)OC`, the “activity change, negative = cytotoxicity” value is 11.1% (inactive).
Turning to `CCCCCCCCCCCCC`, the “activity change, negative = cytotoxicity” value was -0.721% (inactive).
On to `FC(F)(F)c1ccc(Cl)cc1Cl`, for which the “activity change, negative = cytotoxicity” value is 10.5% (inactive).
Same read-out and setting: with `CO[Si](CCCCl)(OC)OC` the figure was -3.23% (inactive).
On the same count and under the same terms, the figure for `O=C(c1ccc2c(c1)C(=O)OC2=O)c1ccc2c(c1)C(=O)OC2=O` is 3.6% (inactive); for `Cc1ccc(S(=O)(=O)NC(=O)NC2CCCCCCC2)cc1` it is 7.41% [at 42.5 µM] (inactive); for `CCCCCCCCCCCCCC(=O)OC` it is -7.36% (inactive).
In the case of `O=C(O)C(=O)Nc1cccc(-c2nn[nH]n2)c1`, the “activity change, negative = cytotoxicity” value was 2.83% [at 42.5 µM] (inactive).
Still for that read-out and setting: the figure for `CC(C)=CC(C)(C)C` is 5.3% (inactive); for `CCOC(=O)C(C)(C)C` it is 1.28% (inactive).
With `NS(=O)(=O)c1cc2c(cc1Cl)NC(C(Cl)Cl)NS2(=O)=O` (stereo not given), the “activity change, negative = cytotoxicity” value was -1.36% [at 42.5 µM] (inactive).
The same measure, in the same setting: with `CC(=O)OC(C)(C)Cc1ccccc1` the figure was -0.149% (inactive).
Turning to `O=C(O)c1c(Cl)ccc(Cl)c1Cl`, the “activity change, negative = cytotoxicity” value was 0.494% (inactive).
The same measure, in the same setting: with `CCCCCCCCCCCCCCCC(=O)NCCO` the figure was -1.46% [at 42.5 µM] (inactive); with `CC(=O)/C=C/c1ccco1`, -0.433% (inactive).
Still for that read-out and setting: the figure for `CC(C)c1ccccc1O` is 3.7% (inactive); for `CCOC(=O)OCC/C(SC(=O)OCC)=C(\C)N(C=O)Cc1cnc(C)nc1N` it is 0.864% [at 42.5 µM] (inactive).
With `Cc1cccc(Nc2ccncc2S(=O)(=O)NC(=O)NC(C)C)c1`, the “activity change, negative = cytotoxicity” value is -0.501% [at 42.5 µM] (inactive).
Regarding `CCOC(=O)CC(CC(=O)OCC)(OC(C)=O)C(=O)OCC`, the “activity change, negative = cytotoxicity” value is 0.91% (inactive).
On to `Nc1ccnc(=O)[nH]1`, for which the “activity change, negative = cytotoxicity” value is 0.732% (inactive).
Take `CNC(=O)NC`: the “activity change, negative = cytotoxicity” value was 1.68% (inactive).
Same read-out and setting: with `CCCCC(CC)C(=O)OC(C)C` (stereo not given) the figure was 9.52% (inactive); with `FC(F)(F)/C(=N\OCC1OCCO1)c1ccc(Cl)cc1`, 1.58% (inactive).
With `CCN(CCO)c1cccc(C)c1`, the “activity change, negative = cytotoxicity” value was 4.89% (inactive).
Regarding `CCCCOC(=O)C(=O)OCCCC`, the “activity change, negative = cytotoxicity” value is 5.79% (inactive).
The same measure, in the same setting: with `Cc1nc2ccccc2c(=O)o1` the figure was -2.41% (inactive); with `CCCCCCCCOC(C)=O`, 4.16% (inactive).
As to `CCN(CC)C(=O)C1CN2CCc3cc(OC)c(OC)cc3C2CC1OC(C)=O` (stereo not given), the “activity change, negative = cytotoxicity” value was 6.12% [at 42.5 µM] (inactive).
The same measure, in the same setting: the figure for `CCNC(=O)/C=C/c1cccc(Br)c1` is 0.524% [at 42.5 µM] (inactive); for `C/C=C(\C)C(=O)OCC/C=C\CC` it is 4.17% (inactive); for `CC(=O)N1CCN(c2ccc(O)cc2)CC1` it is 5.79% [at 42.5 µM] (inactive).
As to `Cc1oc(=O)oc1CN1CCN(c2cc3c(cc2F)c(=O)c(C(=O)O)c2n3C(C)S2)CC1` (stereo not given), the “activity change, negative = cytotoxicity” value is -8.57% [at 42.5 µM] (inactive).
With `Nc1ccc(/C=C/c2ccc(N)cc2S(=O)(=O)O)c(S(=O)(=O)O)c1`, the activity change, negative = cytotoxicity was 1.29% [at 0.349 µM] (inactive).
The same measure, in the same setting: the figure for `CCCCOC(=O)C(C)OC(=O)CCC` (stereo not given) is 4.71% (inactive); for `CC1(N)CCC(C(C)(C)N)CC1` (stereo not given) it is -0.768% (inactive); for `CCOC(=O)CCc1ccccc1` it is 0.887% (inactive).
